KB-3-1 tox – kills parental KB-3-1 adenocarcinoma cells; hit rate 1.4% among 400,000; KB-3-1 viability, CellTiter-Glo ATP luminescence, 72 h; Potency, µM (series often up to 46.1 µM), actives largely listed as cytotoxic; AID 1347075; also: % is scaled to controls: 0 for no effect and ±100 for the full control effect; nearly all actives have a fitted effect of over 60% in size
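Parental KB-3-1 adenocarcinoma cells in phenol-red-free DMEM with 10% FBS were pin-treated with compounds at several concentrations, incubated 72 h at 37 °C, and viability read by CellTiter-Glo luminescence; concentration-effect curves were fitted after normalization.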
ELG1 repair inh – inhibitors of ELG1-dependent DNA repair in HEK293T cells; HEK293T ELG1-luciferase reporter, luminescence, 16 h; DNA damage induced by 5-fluorouridine; Potency, µM (highest dose often 46.1 µM), for the others: top-dose activity change, negative = inhibition, actives largely listed as inhibitors; hit rate 2.3% among 330,000; AID 504467; also: % is scaled to controls: 0 for no effect and ±100 for the full control effect; nearly all actives have a fitted effect of over 55% in size
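HEK293T cells expressing luciferase-tagged ELG1 (2,000/well) received 5-Fluorouridine plus compound or DMSO for 16 hr at 37 °C. Luciferase was read by ONE-Glo luminescence after 30 min at room temperature.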
SW480 rerep – induces DNA re-replication in SW480 colon adenocarcinoma cells; SW480 DNA re-replication, Hoechst DNA content imaging, 48 h; Potency, µM (doses to about 46.1 µM), without a hit: top-dose re-replication activation, usual class: activators; hit rate 1.8% among 340,000; AID 624297; also: % of control where 0% means no effect; nearly all actives have a fitted effect of over 55% in size
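Image-based read-out: total Hoechst fluorescence of nuclei (405 nm excitation, 500-530 nm emission), with hits raising the fraction of high-intensity nuclei. SW480 colon cells incubated 48 hr with compounds at 37 C.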
MCF10A rereplic – induces DNA re-replication in MCF 10a normal breast cells; Potency, µM (top dose mostly 46.1 µM), inactives show at the highest dose activity, positive = re-replication, usual class: activators; hit rate 2.9% among 350,000; MCF 10A DNA re-replication, Hoechst nuclear intensity, 48 h; also: % of control where 0% means no effect; nearly all actives have a fitted effect of over 50% in size
KB-V1 MDR tox – KB-V1 MDR subline cytotoxicity. Potency, µM (top dose mostly 46.1 µM), most hits filed as cytotoxic. KB-V1 MDR cells viability, CellTiter-Glo, 72 h. hit rate 3.4% among 400,000; also: % is scaled to controls: 0 for no effect and ±100 for the full control effect; nearly all actives have a fitted effect of over 60% in size
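Luminescent ATP read-out (CellTiter-Glo, 10 min) measures survival of drug-selected KB-V1 MDR cells after 72 h, 37 degrees C compound exposure. Medium: phenol-red-free DMEM, 10% FBS. Values from fitted concentration-response curves.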
The depositor's hits bear a star; i = inactive; ? = inconclusive; / = no result shown; ! = repeats disagree; [ ] = another dose, or the depositor's remark. An excerpt weighted towards active compounds, which were near 8.1% of everything screened. Calls follow the shape of the dose curve; as a rule, active = well fitted curve in the direction sought with a large enough effect; inconclusive = small, poorly fitted or top-dose-only effect, or another doubt; inactive = no such curve, though single readings can be large; an effect the other way counts as inactive or inconclusive. Potency is read from the fitted curve at half-maximal effect.

SMILES | KB-3-1 tox | ELG1 repair inh | SW480 rerep | MCF10A rereplic | KB-V1 MDR tox
C#C[C@]1(O)CC[C@H]2[C@@H]3CCc4cc(O)ccc4[C@H]3CC[C@@]21C | ? | -14% | ? | 18µM* | 16µM*
COc1ccc(-c2cc(C(=O)N3CCCCCC3)c3ccccc3n2)cc1OC | i | / | / | / | i
c1ccc(-c2nnc(-c3ccccn3)nn2)nc1 | i | / | ? | 12% | i
Cc1ccc(Nc2ncc(C(=O)N3CCN(c4cccc(Cl)c4)CC3)c3ccccc23)cc1Cl | i | / | / | / | i
CCOC(=O)N(C)C[C@@H]1OCc2cnnn2CCCC(=O)N([C@H](C)CO)C[C@H]1C | i | / | / | / | i
COC(=O)c1sc2nc3c(c(-c4cccs4)c2c1N)CCCC3 | i | -11% | 18µM* | 9.2µM* | ?
NC(=S)N/N=C/c1ccc(-c2cc(Cl)cc(Cl)c2)o1 | i | / | -3% | 13µM* | ?
COc1ccccc1-c1nnc2sc(-c3cnccn3)nn12 | i | 5% | ? | 18µM* | i
Cc1ccc(N/C(N)=N/c2nc(CSc3nnc(N)s3)cc(=O)[nH]2)cc1 | i | -4% | 1% | 0% | i
CC1C(=O)C(=O)C=CN1C (stereo not drawn) | / | / | -2% | 6% | /
CCN(C(=O)COC(=O)CNC(=O)c1ccc2ccccc2c1)C1CCS(=O)(=O)C1 (stereo not drawn) | i | 0% | -35% | 5.8µM* | i
COc1ccc2[nH]c3c(c2c1)CCN1C(=O)C(CC(=O)NC/C=C(\C)CCC=C(C)C)C[C@H](C(=O)N(C(C)C)C(C)C)[C@@]31C (stereo partly drawn) | ? | -29% | ? | 15µM* | ?
CCSc1ccccc1C(=O)n1nnc2ccccc21 | ? | / | ? | 16µM* | i
CCOc1ccc(C2NC(=O)NC(C)=C2C(=O)OCc2ccccc2)cc1 (stereo not drawn) | ? | -24% | ? | 21µM* | ?
Cc1nc(N)nc(C)c1Cc1ccccc1 | i | 9% | -5%[9.22 µM] | -5% | i
COCc1cc(/C=N\NC(=O)Cc2ccc(OC)cc2)ccc1OC | i | -1% | 3% | -3% | 23µM*
COc1ccc(-c2ccc3c(c2)O[C@@H](CN(C)C(=O)c2ccccc2F)[C@@H](C)CN([C@@H](C)CO)S3(=O)=O)cc1 | i | / | / | / | i
Cn1c(-c2ccccc2)cc2c3no[n+]([O-])c3ccc21 | 3.7µM* | 5% | 3.7µM* | ? | ?
CCc1cccc(NC(=O)C(Cc2ccccc2)NS(=O)(=O)c2ccc3c(c2)c(=O)n(C)c(=O)n3C)c1 (stereo not drawn) | i | / | / | / | i
COc1ccc(-n2cc(C(=O)OCc3ccc(Cl)cc3)c3ccccc3c2=O)cc1 | i | / | / | / | i
CCCCn1c(SCC(=O)NC(C)CC)nc2ccc(N3CCOCC3)cc2c1=O (stereo not drawn) | i | -2% | -9% | 0% | 3.3µM*
CCCCCCCCCCOc1cc2c(=O)c(C(=O)OCC)c[nH]c2cc1OCC | / | / | -7% | -3% | /
CC1Sc2ccc(S(=O)(=O)CCC(=O)N(C)Cc3ccccc3)cc2NC1=O (stereo not drawn) | i | -4% | -25% | 1% | i
Cn1c(=O)c2c(nc(NCCO)n2CCc2ccccc2)n(C)c1=O | 21µM* | ? | -16% | -4% | i
COc1ccc(NC(=O)COC(=O)CC2CC3CCC2C3)c([N+](=O)[O-])c1 (stereo not drawn) | i | 4% | -3% | 7% | i
SMILES | KB-3-1 tox | ELG1 repair inh | SW480 rerep | MCF10A rereplic | KB-V1 MDR tox
CCCC(=O)Nc1c(I)cc(I)c(C[C@H](CC)C(=O)O)c1I | / | / | 3% | 3% | /
COc1ccc(-c2ccc(SCC(=O)c3cccs3)nn2)cc1OC | i | 6% | 3% | 4% | 2.3µM*
O=C(CCc1nc2ccccc2c(=O)[nH]1)NNC(=O)c1cccc(Cl)c1 | i | -6% | 29µM* | 15% | ?
COc1ccccc1Cc1c(-c2ccc(OC)c(OC)c2)nc2c(Cl)cc(C(F)(F)F)cn12 | i | / | / | / | ?
Cc1ccc(F)cc1C(=O)N1CCCCC1c1cc(C(=O)Nc2ccccc2)no1 (stereo not drawn) | i | / | / | / | i
Cc1cccc(OCc2nnc(SCC(=O)c3cccs3)n2C)c1C | i | -8% | 3% | 2% | 16µM*
CC(C)CC(=O)NN(C)c1nc(-c2ccccc2)nnc1C(F)(F)F | i | -9% | -3% | 9% | i
CCCCCC1CCC(c2ccc(/C(N)=N/O)cc2)CC1 (stereo not drawn) | i | ? | 2.3µM* | ? | i
CCOc1ccc(CCN2C(=O)C(=O)N([C@@H](Cc3ccccc3)CN3CCC[C@H]3CN3C(=O)C(=O)NC[C@@H]3Cc3ccccc3)C[C@@H]2CC(C)C)cc1 | ? | / | / | / | i
CC(C)(C)C1=CC(O)(c2ccccc2)C=C(C(C)(C)C)C1=O | i | 1% | -1% | 5.2µM* | i
CCOC(=O)c1cnc(SCc2ccc(C(C)(C)C)cc2)nc1N | 23µM* | -4% | 13% | 15% | ?
CC1Cc2nc(SCC(=O)N3CCN(c4ccccc4)CC3)n(C)c(=O)c2S1 (stereo not drawn) | i | -23% | -10% | ? | i

Screens deposited in PubChem BioAssay by National Center for Advancing Translational Sciences (NCATS).
